# Assay outcomes as filed in PubChem BioAssay.
# Shown are actives, neighbours in structure and some others; about 3% of the full set was active somewhere.
# VDR inh: blocks the human vitamin D receptor; Potency, µM, hits mostly inhibitors; 400,000 tested, 0.93% active; AID 504847; VDR-SRC2-3 peptide fluorescence polarization, 2 h
# Target sequence (P11473 whole entry, looked up): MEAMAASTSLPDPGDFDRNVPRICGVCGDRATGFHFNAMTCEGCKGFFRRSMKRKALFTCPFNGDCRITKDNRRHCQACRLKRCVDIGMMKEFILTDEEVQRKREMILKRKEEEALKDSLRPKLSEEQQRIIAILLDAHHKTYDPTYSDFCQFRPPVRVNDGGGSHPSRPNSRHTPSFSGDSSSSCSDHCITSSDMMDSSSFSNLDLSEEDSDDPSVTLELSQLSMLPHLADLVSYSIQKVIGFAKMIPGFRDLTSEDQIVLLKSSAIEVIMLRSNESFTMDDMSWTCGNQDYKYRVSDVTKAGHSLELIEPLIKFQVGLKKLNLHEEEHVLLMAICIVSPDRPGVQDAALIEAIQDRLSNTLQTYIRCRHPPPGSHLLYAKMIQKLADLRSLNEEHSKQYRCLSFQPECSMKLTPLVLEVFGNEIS
#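 VDR–SRC2-3 interaction, FP format. Cmpds 23 nl via pintool, brief spin, 2 h ambient incubation.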
# GCN5L2 inh: blocks human GCN5L2 histone acetyltransferase. Q92830. GCN5L2 HAT assay, ThioGlo1 CoA-SH fluorescence. Potency, µM (doses to about 58.9 µM), most hits filed as inhibitors. 390,000 tested, 0.21% active
#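 Titration-based screen in which CoA formation is detected via maleimide probe ThioGlo1 (50uM) turning fluorescent on thiol reaction; substrates H3(1-25) 75uM and acetyl-CoA 70uM, GCN5L2 20nM, 20 min incubation at room temperature.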
# PLK1 PBD inh: PLK1 (human) polo-box domain binding inhibition; Plk1 PBD binding of FITC phosphopeptide, fluorescence polarization; AID 720504; P53350; 360,000 tested, 2.8% active; Potency, µM, hits mostly inhibitors; further: series mostly up to about 57 µM; nearly all actives have a fitted effect of over 65% in size
# 12-LOX inh: inhibitors of human 12S-lipoxygenase ALOX12 | P18054 | purified 12hLO, xylenol orange hydroperoxide absorbance | Potency, µM (titrated, usually from 108 µM), hits mostly inhibitors | 580,000 tested, 1.1% active
#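 Purified human 12hLO (150 nM final) in 25 mM Hepes, 0.01% Triton X-100, pH 7.0 was preincubated 15 min at room temperature with compound. Then 40 uM arachidonic acid was added, 30 min. Hydroperoxide was read by Fe-XO absorbance ratio 573/405 nm.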
# Numbers stand for hits; i = inactive; ? = inconclusive; nt = no result given; ! = not active in a repeat; [ ] = dose if it differs, or a comment. The call rests on the fitted dose curve; in most records, active means well fitted curve in the direction sought with a large enough effect; inconclusive means small, poorly fitted or top-dose-only effect, or another doubt; inactive means no such curve, though single readings can be large; an effect the other way counts as inactive or inconclusive.
SMILES,VDR inh,GCN5L2 inh,PLK1 PBD inh,12-LOX inh
O=C1CS(=O)(=O)N(Cc2ccc(F)cc2)c2ccccc21,79µM,i,i,i
Cc1csc(NC(=O)COc2ccc3c(C)cc(=O)oc3c2)n1,i,i,i,i
COc1ccc(OCc2cc(C(=O)N(C)CC3CCCCO3)no2)c(Cl)c1 (stereo not drawn),i,i,i,i
O=C(c1ccoc1)N1CCC2(CC1)NC(=O)N(c1ccccc1Cl)N2,nt,nt,nt,1.3µM
O=C(C=Cc1cccc(O)c1)c1ccccc1O,40µM,nt,1.7µM,?
CC1CC(C)CN(C(=O)CCc2nnc3ccc(N4CCCCC4)nn23)C1 (stereo not drawn),i,i,29.9µM,?
COc1cc(/C=N/OCc2cccc(Br)c2)cc(OC)c1OC,nt,nt,nt,i
O=C1NC(=O)/C(=C\c2ccccc2Oc2ccc(F)c(F)c2)S1,i,i,26.7µM,i
CC(=O)NC1=NN(C(C)=O)C2(S1)C(=O)N(C(C)=O)c1ccc(C)cc12 (stereo not drawn),?,i,27µM,i
CN(C)C(=O)c1ccc(-c2nccc(Nc3ccc(F)cc3)n2)cc1,50µM,?,nt,?
CCCc1nc2c(s1)CCc1onc(-c3ccc(Br)cc3)c1-2,?,nt,15µM,i
CC(C)c1ccc(NC(=S)NN(c2ccccc2)c2ccccc2)cc1,?,i,?,40µM
O=C(CSc1nnc(NCc2ccc(F)cc2)s1)Nc1ccnn1C1CCCC1,nt,nt,nt,i
COc1cc(-c2ccc(C)cc2)nc2ccc(C(=O)N3CCC(C(N)=O)CC3)cc12,nt,nt,nt,i
Cc1cccc(OCC(=O)N2CCC3(CC2)NC(=O)N(c2cccc(F)c2)N3)c1,nt,nt,nt,2.24µM
COc1ccc(NC(=S)Nc2ncccc2C)c(OC)c1,i,i,?,?
Nc1c(N=Nc2ccc(-c3ccc(N=Nc4cc(S(=O)(=O)O)c5ccccc5c4N)cc3)cc2)cc(S(=O)(=O)O)c2ccccc12,28µM,2.2µM,nt,nt
CC1CCN(c2ccc(NC(=O)c3cccnc3Cl)cc2)CC1,i,i,i,i
CCOCCOC(=O)c1nc2ccccc2nc1Nc1ccc(Cl)cc1,nt,nt,nt,10µM
O=C(Nc1ccccn1)c1cc(-c2ccc(Cl)s2)nc2ccccc12,i,i,i,i
COc1cc(/C=N/NC(=O)/C(=C\c2ccc([N+](=O)[O-])cc2)NC(=O)c2ccccc2)cc(OC)c1O,i,i[0.501 µM],i,?
O=C(CSc1ccccn1)Nc1ccc2c(c1)C(=O)c1ccccc1C2=O,i,?,i,?
O=C(Nc1ccc(N2CCCC2)c(Cl)c1)c1ccccc1[N+](=O)[O-],i,?,26.7µM,i
CC(C)c1ccc(OCC(=O)Nc2ccc3oc(-c4cccnc4)nc3c2)cc1,nt,nt,nt,i
O=C(COC(=O)C12CC3CC(CC(C3)C1)C2)Nc1ccc(F)cc1[N+](=O)[O-],nt,nt,nt,i
SMILES,VDR inh,GCN5L2 inh,PLK1 PBD inh,12-LOX inh
O=C(Nc1n[nH]c(=S)s1)c1ccc2ccccc2c1,i,i,?,i
Nc1nnc(SCCOc2cccc(Br)c2)s1,i,i,i,i
Cc1nc2cc(Cl)ccc2cc1C(=O)NCC(F)(F)F,nt,nt,nt,i
Clc1ccc(N/N=C/c2cccc(/C=N/Nc3ccc(Cl)c(Cl)c3)c2)cc1Cl,nt,nt,nt,0.71µM
NC(=N\N=Cc1ccccc1)/C(N)=N/N=Cc1ccccc1,i,nt,i,i
O=C(NCCc1ccc(F)cc1)Nc1ccc2c(c1)OCO2,i,i,8.44µM,i
CCOc1cc(C)c(S(=O)(=O)Nc2ccccc2OCC)cc1C,nt,nt,nt,i
CSC1=N/C(=C\c2ccc(-c3ccc(Cl)cc3)o2)C(=O)S1,nt,nt,nt,25µM
CS(=O)(=O)C1=NSC2=NC(=O)/C(=C\c3ccc(OC(=O)c4ccco4)c(Br)c3)C(=N)N21,?,i,24µM,?
CCOC(=O)C(Cc1ccccc1)NC(=O)CCc1nnc2ccc(N3CCCC3)nn12 (stereo not drawn),i,i,23.8µM,i
Nc1c(C(=O)NCc2ccc(Cl)cc2)sc2nc(-c3ccc(F)cc3)ccc12,i,?,nt,i
COc1ccc(-c2csc(NC(=O)c3ccccc3NS(=O)(=O)c3ccc(F)c(F)c3)n2)cc1,i,i,21µM,?
CCNC(=O)c1ccc(CNC(=O)OC(C)(C)C)cc1,nt,nt,nt,i
N#CCN1CCC(c2cc(-c3ccco3)n[nH]2)CC1,i,i,30µM,i
CC(=O)Nc1ccc(C(=O)CSc2nc3ccccc3n2CC(=O)N2CCCC2)cc1,79.4µM,i,?,i
O=C(NN(C(=O)C1CC1)c1nc2ccccc2s1)C1CC1,i,i,27µM,i
